Test results from ChEMBL document CHEMBL4513216, “Probing the Open Global Health Chemical Diversity Library for Multistage-Active Starting Points for Next-Generation Antimalarials” (ACS Infect Dis, 2020).
Hit rate of the full screen: of about 69,000 compounds, about 8,600 (12%) showed an effect of 50% or more. The full list was thinned out, with strong results kept by preference.

The compounds below were run on Plasmodium berghei (assay: Screen against P. berghei liver stage (PbLuc), transformed with Luciferase, at 10uM). Conditions: tested at 10 uM.
Format: functional, HepG2

In order of falling INHIBITION:
1. CCC(CNC(=O)NC1CCN(C)CC1)Oc1ccccc1Cl (centres undefined)  89.6%
2. CC(C)[C@H](C)NC1CCN(c2ccc(-c3cscn3)cc2)CC1  81.4%
3. CCCOc1ccccc1C(N)CC(C)C (centres undefined)  80.9%
4. Cc1cccc(CN2CCc3c(COCC(=O)N(C)C)nn(C)c3C2)n1  76.2%
5. CCNc1c(NC(=O)NCCOC)c(=O)oc2ccccc12  69.9%
6. CO[C@H]1CCN(Cc2nccs2)C[C@@H]1Cc1ccccc1  69.5%
7. CO[C@@H]1CCN(Cc2nccs2)C[C@@H]1Cc1ccccc1  62.5%
8. Cc1cnc2n(c1=O)C(CC(=O)NCc1ccc(Cl)cc1)CS2 (centres undefined)  61.2%
9. c1cnc(-c2noc(C3CN(Cc4ccc5c(c4)CCO5)C3)n2)cn1  58.5%
10. c1csc(-c2noc(C3CNC3)n2)c1  58.1%
11. CCc1nc(C)ncc1C(=O)N1CC(C)CN(C)c2ccccc21 (centres undefined)  57.8%
12. CS(=O)(=O)N1CCOCC2(CCN(Cc3ccc[nH]3)CC2)C1  57.1%
13. CCOC1CCC2(CCN(C(=O)c3csnn3)CC2)c2ccccc21 (centres undefined)  56.4%
14. CCN1CCN(C(=O)Cc2ccc(S(=O)(=O)C(F)F)cc2)CC1  55.9%
15. COCCNC(=O)c1ccc2c(=O)n3c(nc2c1)CCCCCC3  55.4%
16. COCCNC(=O)c1ccc2c(=O)n3c(nc2c1)CCCC3  54.9%
17. CC(=O)N1CCCC(Cc2cncc(Br)c2)CC1 (centres undefined)  54.6%
18. CO[C@@H]1CCN(Cc2nccs2)C[C@@H]1Cc1cccc(C)c1  54.4%
19. c1csc(-c2noc(C3CN(Cc4ccc5c(c4)CCO5)C3)n2)c1  52.5%
20. CC(C)N1CCCC(Cc2cncc(Br)c2)CC1 (centres undefined)  51.5%
21. CCOC1CCC2(CCN(C(=O)c3c[nH]cn3)CC2)c2ccccc21 (centres undefined)  51.4%
22. CNC(=O)C1CC2(CCN(C(=O)c3csnn3)CC2)c2ccccc21 (centres undefined)  51.3%
23. COc1cc(NC(=O)NCc2nccn2C)ccc1Br  50.8%
24. Cc1cc(O)n(-c2ccccc2Cl)c(=O)c1C#N  50.4%
25. CCc1nc(C)ncc1C(=O)N1CCN(CC)c2ccccc21  47.7%
26. CC(C)CC(C)NC1CCN(c2ccc(-c3cscn3)cc2)CC1 (centres undefined)  45.2%
27. CN1CCCC(Cc2cncc(Br)c2)CC1 (centres undefined)  44.9%
28. CCN(CC)CCNc1nc(C(C)C)nc2c(C)nn(CC)c12  44.9%
29. Cc1cccc(CN2CCc3c(CNC(=O)CC#N)nn(C)c3C2)n1  44.2%
30. CC(=O)N1CCCC(Cc2cncc(Br)c2)C1 (centres undefined)  44.1%
31. O=C(Cc1ccc(S(=O)(=O)C(F)F)cc1)N1CCC1  43.9%
32. O=C(CCc1cc2n(n1)CCCN(C(=O)c1ccncc1)C2)NC1CC1  43.2%
33. c1csc(-c2noc(C3CCCNC3)n2)c1 (centres undefined)  41.5%
34. COCCNC(=O)c1ccc2c(=O)n3c(nc2c1)CCCCC3  40.8%
35. C[C@@H]1C[C@@H]2CCN(Cc3nccs3)C[C@H]2O1  40.8%
36. CN1CCN(C(=O)Cc2ccc(S(=O)(=O)C(F)F)cc2)CC1  39.6%
37. COc1ccccc1-n1c(O)cc(C)c(C#N)c1=O  39.1%
38. Cc1cc(NC(=O)NCc2nccn2C)ccc1OC(C)C  37.1%
39. CN1CCN(C(=O)c2cncc(CC3CCCN(C)C3)c2)CC1 (centres undefined)  37%
40. Cc1cccc(CN2C(=O)CO[C@@H]3CN(Cc4nccn4C)C[C@H]32)c1  36.1%
41. CCOCC1CN(C(=O)c2ccncn2)Cc2cnn(CC)c21 (centres undefined)  35.7%
42. COc1ccc2c(c1)C(C(=O)NCCN1CCOC1=O)CC(=O)N2 (centres undefined)  34.9%
43. Cc1nn(C)c(N(C)C)c1CNCc1ccccc1Cn1cccn1  33.8%
44. O=C(O)c1ccccc1-c1ccc(CN2CCC(CO)C2)cn1 (centres undefined)  33.2%
45. Cc1cc(C)n(C2CCCN(C(=O)c3cccc(F)c3F)C2)n1 (centres undefined)  33%
46. CC(C)COc1ccccc1C(N)CC(C)C (centres undefined)  30.9%
47. CCOc1ccccc1C(N)CC(C)C (centres undefined)  30.9%
48. COCCN1CCOCC2(CCN(c3cnccn3)CC2)C1  29.4%
49. CS(=O)(=O)N1CCCC(Cc2cncc(Br)c2)CC1 (centres undefined)  29.3%
50. Cc1ccc(NC2CCN(C(=O)c3ccoc3C)CC2)nn1  28.95%
51. CCc1nc(C)ncc1C(=O)N1CC(=O)N(C)c2ccccc21  28.7%
52. c1cnc(-c2noc(C3CN(Cc4ccsc4)C3)n2)cn1  28.3%
53. c1cnc(-c2noc(C3CN(Cc4ccc5c(c4)CCO5)C3)n2)nc1  27.5%
54. CO[C@H]1CCN(c2nnc(C)s2)C[C@@H]1Cc1cccc(C)c1  24.9%
55. CN1CCN(C(=O)c2csnn2)c2ccccc21  23.2%
56. Cc1ccnc(C2(C)CCCN2S(=O)(=O)c2cccnc2)n1 (centres undefined)  21.2%
57. CN1CCc2nc3cc(C(=O)NCc4cccs4)ccc3c(=O)n2CC1  21.1%
58. C[C@H]1C[C@@H]2CCN(Cc3nccs3)C[C@H]2O1  20.1%
59. COCCN1CCn2c(nc3cc(C(=O)NC(C)C)ccc32)C1  19.3%
60. CN1CCOCC2(CCN(Cc3ccc[nH]3)CC2)C1  18.7%
61. CNS(=O)(=O)c1ccc(CNC(=O)N(C)CC(C)C)cc1  18.3%
62. Cc1cnc2n(c1=O)C(CC(=O)NCc1ccc(F)cc1)CS2 (centres undefined)  18.3%
63. Cn1ccnc1CNC(=O)Nc1ccc(OC2CCC2)c(F)c1  18%
64. Cc1ccc(S(=O)(=O)N(CC2CCOC2)C2CC2)cc1N(C)C (centres undefined)  17.1%
65. CN1CCC(NC(=O)NCCNc2ccccn2)CC1  16.1%
66. CC1CC2(CCN(C(=O)c3csnn3)CC2)c2ccccc21 (centres undefined)  15.9%
67. CN1CCC(c2cccc(-c3ccc(C(=O)O)cc3)n2)CC1  15.5%
68. CCOc1ccccc1OC1CCN(C(=O)c2csnn2)CC1  15.3%
69. COc1cccc(-n2nnc(C(=O)N3CCOC(C)C3)c2C)c1 (centres undefined)  14.05%
70. CS(=O)(=O)N1CC2(CCN(C(=O)c3csnn3)CC2)c2ccccc21  13.7%
71. CN(C)C(=O)COCc1nn(C)c2c1CCN(Cc1ccco1)C2  13.3%
72. O=C(Nc1nncs1)NC1CCN(Cc2ccccc2)C1 (centres undefined)  12.433%
73. CN(C)CCN1CCCC12CCN(C(=O)c1cccnc1)CC2  11.6%
74. CN1CCC(N2CCCC(C(=O)N3Cc4ccccc4C3)C2)CC1 (centres undefined)  10.6%
75. CCS(=O)(=O)N1CC(c2nc(-c3cccs3)no2)C1  9.41%
76. CC(=O)NCCNC(=O)c1nc(C2CC2)n(-c2ccccc2Cl)n1  8.46%
77. Cc1cnc2n(c1=O)C(CC(=O)NCc1ccccc1Cl)CS2 (centres undefined)  6.67%
78. CC1CC2(CCN(C(=O)c3c[nH]cn3)CC2)c2ccccc21 (centres undefined)  5.68%
79. O=C(c1ccco1)N1CCc2ncc(CN3CCOCC3)n2CC1  5.44%
80. Cc1ccccc1-n1c(O)cc(C)c(C#N)c1=O  3.84%
81. COc1cccc(C2(CNC(C)c3nnc(C)o3)CCCC2)c1 (centres undefined)  3.03%
82. CO[C@@H]1CCN(c2nnc(C)s2)C[C@@H]1Cc1cccc(C)c1  2.41%
83. Cc1nc(C(C)C)sc1C(=O)N1CCC(N2CCSCC2)CC1  1.86%
84. CC(=O)N1CCC(c2cncc(Cl)n2)CC1  1.62%
85. Cc1cc(NC(=O)CN2CCN(c3nc(C)cs3)C(C)C2)on1 (centres undefined)  -1.12%
86. Cc1nc2c(c(=O)[nH]1)CN(C(=O)CC[C@@H]1CCCN3CCCC[C@H]13)C2  -1.85%
87. Cn1ccc(C(=O)NCc2ccc(CN3CCCC3)cc2)cc1=O  -2.19%
88. Cc1noc(C2CN(Cc3ccc4c(c3)CCO4)C2)n1  -5.01%
89. Cc1noc([C@@H]2C[C@@H]3CCN(CC4CC4)C[C@H]3O2)n1  -6.39%
90. CO[C@H]1CCN(C2CCOCC2)C[C@@H]1Cc1ccccc1  -8.51%
91. CCn1ccc(NC(=O)c2cc(C)on2)n1  -9.21%
92. Cc1nnc(CN(C)CC(=O)NCCc2ccc(F)cc2)n1C  -9.39%
93. CN1CCC(NC(=O)Nc2cnn(-c3ccccc3Cl)c2)CC1  -10.1%
94. CCc1n[nH]c(C2CN(C(=O)c3ccc4c(c3)CCC4)CCO2)n1 (centres undefined)  -12.1%
95. CCCNc1c(NC(=O)NCCCOC)c(=O)oc2ccccc12  -13.6%
96. Cc1cnn(CC2CCCN2C(=O)c2ccc(OCC3CC3)nc2)c1 (centres undefined)  -15%
97. c1c[nH]c(CN2CCC3(CC2)COCCN(CCN2CCCC2)C3)c1  -15.3%
98. Cc1c(S(=O)(=O)NC2CC2)cc2c(C)cc(=O)n3c2c1CCC3  -17.1%
99. Cn1ccnc1CNC(=O)N(CCCO)C1CCCc2ccccc21 (centres undefined)  -17.4%
100. CCCNc1c(NC(=O)NCCOC)c(=O)oc2ccccc12  -24.7%
101. Cc1cccc(CN2CCC3(CCCN(C(=O)N4CCCC4)C3)C2=O)n1 (centres undefined)  -29.3%
102. c1csc(-c2noc(C3CCCOC3)n2)c1 (centres undefined)  -31%
103. CCOC1CC2(CCN(C(C)=O)CC2)c2cc(F)ccc21 (centres undefined)  -33.9%
104. COCCNC(=O)c1ccc2c(=O)n3c(nc2c1)CCN(C)CC3  -48.5%
105. CC(C)n1cnc2c1C(C(=O)N1CCOCC1)N(CC1CC1)CC2 (centres undefined)  -49.1%
106. Cc1nn(C)c(C)c1C1CCCN1Cc1nc2ccccc2n1C (centres undefined)  -55.4%
107. O=C(c1c[nH]cn1)N1CCCn2c(CN3CCCCC3)nnc2C1  -56.3%
108. CC(C)n1[nH]c(=O)c2c1NC(=O)CC2c1cccc2cccnc12 (centres undefined)  -62.3%
109. CO[C@@H]1CCN(C2CCOCC2)C[C@@H]1Cc1ccccc1  -84.9%
